Measured values reported in PubChem BioAssay (NCATS).
Records with an inconclusive call do not appear. The source made the active and inactive calls. Calls follow the shape of the dose curve; as a rule, active = well fitted inhibition curve with a large enough effect; inconclusive = small, poorly fitted or top-dose-only effect; inactive = flat fitted curve, though single readings scatter.

Key:
[1] = tested on: CRL-7250; assay: Cytotoxic Profiling of Annotated Libraries Using Quantitative High-Throughput Screening (AID 1296008); settings: Five cell lines viability, CellTiter-Glo ATP luminescence, 48-72 h; max response: stronger effect = lower value; as to max response: % is scaled to controls: 0 for no effect and ±100 for the full control effect
How it was run: (§1)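 Cells exposed to compounds for 48 or 72 hr at 37 degrees Celsius. Viability read as ATP-coupled luminescence with CellTiter-Glo after 10 min at room temperature.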

[2] = tested on: HEK293; assay: as above; settings: Five cell lines viability, CellTiter-Glo ATP luminescence, 48-72 h; max response: stronger effect = lower value
How it was run: as §1

[3] = tested on: HaCat; assay: as above; settings: Five cell lines viability, CellTiter-Glo ATP luminescence, 48-72 h; max response: stronger effect = lower value
How it was run: as §1

[4] = tested on: KB-3-1; assay: as above; settings: Five cell lines viability, CellTiter-Glo ATP luminescence, 48-72 h; max response: stronger effect = lower value
How it was run: as §1

[5] = tested on: NIH3T3; assay: as above; settings: Five cell lines viability, CellTiter-Glo ATP luminescence, 48-72 h; max response: stronger effect = lower value
How it was run: as §1

[6] = tested on: HACAT; assay: qHTS assay to identify novel small-molecules to repurpose for Merkel cell carcinoma treatment (AID 1296009); settings: MCC and control cell lines, CellTiter-Glo viability, 72 h; at 44.8 µM (top of the series) unless noted
How it was run: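 CellTiter-Glo luminescence after 72 hr compound exposure at 37 degree celsius gave cell viability. Libraries NPC and MIPE were run as 8- and 11-point dose responses; RLUs normalized to DMSO (negative) and no-cell (cytotoxicity) controls.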

Measured: max response
Also: nearly all actives have a fitted effect of over 60% in size.

CC1C2=CC(=O)OC2(O)CC2C1CCC1C(C)(C)CCC(O)C21C (centres undefined)
inactive: [1] -5.55% | [2] -27.5% | [3] | [4] -9.97% | [5] 0.733% | [6]

CC(=O)OCC1OC(OC2COC(OC3COC(OC4C(OC5C(CO)OC(OC6CCC7(C)C(CCC8(C)C7CC=C7C9CC(C)(C)CCC9(C(=O)OC9OC(CO)C(O)C(O)C9OC9OCC(OC%10OCC(O)(CO)C%10O)C(O)C9O)C(O)CC78C)C6(C)C)C(O)C5O)OCC(O)C4O)C(O)C3O)C(O)C2O)C(OC(=O)/C=C/c2ccccc2)C(O)C1OC(C)=O (centres undefined)
inactive: [1] 2.77% | [2] -18.2% | [3] | [4] 4.45% | [5] -0.042% | [6] inactive [at 4.96 µM]

CCC(C)/C=C(C)/C=C/C1=CC2=C(Cl)C(=O)C(C)(OC(C)=O)C(=O)C2=CN1C(CCCN=C(N)N)C(=O)O (centres undefined)
inactive: [1] -3.35% | [2] 3% | [3] | [4] 7.97% | [5] -0.868% | [6] inactive [at 17.4 µM]

C=C1CC[C@@H]2[C@](C)(CO)[C@H](O[C@@H]3O[C@H](CO)[C@@H](O)[C@H](O)[C@H]3O)CC[C@@]2(C)[C@@H]1C/C=C1/C(=O)OC[C@H]1O
inactive: [1] -3.97% | [2] -5.74% | [3] | [4] -0.713% | [5] -0.313% | [6] inactive [at 17.4 µM]

COC(=O)C1=COC(O[C@@H]2O[C@H](COC(=O)/C=C/c3ccc(O)cc3)[C@@H](O)[C@H](O)[C@H]2O)C2C(CO)=CCC12 (some centres undefined)
inactive: [1] | [2] -1.21% | [3] | [4] | [5] 2.77% | [6] inactive [at 17.4 µM]

C/C=C/C=C/C=C/C(=O)OC1C=C2C(O)OC(=O)[C@]2(O)[C@@]2(C)CCCC(C)(C)[C@H]12 (some centres undefined)
inactive: [1] -0.551% | [2] 4.05% | [3] | [4] 4.24% | [5] 3.08% | [6] inactive [at 17.4 µM]

Cc1[nH]c2ccccc2c1CC(=O)N[C@@H](Cc1ccccc1)C(=O)N(C)c1ccccc1
inactive: [1] -9.69% | [2] -12.5% | [3] | [4] | [5] -0.277% | [6]

C[C@H](/C=C/[C@@]1(O)[C@H](C)CC(=O)CC1(C)C)O[C@@H]1O[C@H](CO[C@@H]2OC[C@@H](O)[C@H](O)[C@H]2O)[C@@H](O)[C@H](O)[C@H]1O
inactive: [1] | [2] -7.74% | [3] | [4] | [5] -1.42% | [6] inactive [at 17.4 µM]

CCC[C@H](N[C@@H](C)C(=O)N1[C@H](C(=O)O)C[C@@H]2CCCC[C@@H]21)C(=O)O
inactive: [1] -2.24% | [2] 3.79% | [3] | [4] -5.15% | [5] -10.2% | [6]

CCC(C)C(=O)O[C@H]1C[C@](C)(O)[C@]23OC(C)(C)[C@H](C[C@H](OC(=O)c4ccccc4)[C@]2(COC(C)=O)[C@H]1OC(=O)C(C)CC)[C@H]3OC(C)=O (some centres undefined)
inactive: [1] -7.32% | [2] -12.8% | [3] | [4] | [5] 4.39% | [6] inactive [at 17.4 µM]

COc1c2cc(c(O)c1OC)CCCCC(O)CCc1ccc(O)c-2c1 (centres undefined)
inactive: [1] -1.76% | [2] -0.95% | [3] | [4] 2.35% | [5] -4.18% | [6]

COc1ccc(/C=C/C(=O)N2CCCC2)cc1
inactive: [1] 1.09% | [2] 2.31% | [3] | [4] 2.27% | [5] -2.69% | [6]

C/C=C(/C)C(=O)O[C@H]1C[C@]2(C)O[C@@H]2[C@@H](OC(C)=O)[C@@]2(C)CC[C@@](O)(C(C)C)[C@H]12
inactive: [1] | [2] -3.47% | [3] | [4] -1.06% | [5] -1.87% | [6]

COc1cc(O)cc(C)c1C(=O)O[C@H]1[C@@H](O)[C@@H](n2ccc(=O)[nH]c2=O)O[C@@H]1CO
inactive: [1] -0.148% | [2] -4.61% | [3] | [4] -0.769% | [5] | [6] inactive [at 17.4 µM]
